High-throughput results as filed in PubChem BioAssay.
The list is not random: actives were taken first. Their share in the collection is about 21%.
Shiga toxin inh = Shiga toxin inhibition. Vero cells, Shiga toxin protein synthesis inhibition reporter. 290,000 compounds, 9.2% hits. inhibition, % at 38.7 µM; in the data active = inhibition mostly above about 28%, no sharp cut-off; inactive = mostly below about 43%
NS1 inh = blocks influenza NS1 protein function. AID 2326. Potency, µM (highest dose often 46.1 µM). 270,000 compounds, 0.4% hits; note: actives are rising curves; nearly all actives have a fitted effect of over 50% in size
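Compounds were scored for reversing the slow growth caused by influenza A NS1 in S. cerevisiae, measured by optical density at 600 nm. Assay medium contained 2% galactose at pH 6.0; NS1-free yeast of the same strain were the positive control.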
Cycloheximide cs = counter-screen for Shiga toxin inhibitors: cycloheximide protein synthesis inhibition; cell reporter, cycloheximide protein synthesis inhibition counterscreen; max response, %; 300,000 compounds, 12% hits; in the data active = max response mostly above about 13%, no sharp cut-off; inactive = mostly below about 14%; note: read at 38.3 µM for the half of the compounds with a filed dose
Pf growth 48h = inhibits P. falciparum growth in the first generation, 48 h; P. falciparum luciferase growth in erythrocytes, 48 h; Potency, µM (series often up to 28.7 µM), hits mostly inhibitors; 310,000 compounds, 5.9% hits; AID 504832; active = well fitted inhibition curve with a large enough effect; inconclusive = small, poorly fitted or top-dose-only effect, or another doubt; inactive = no such curve, though single readings can be large or run the other way
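Here the parasites carry a stable luciferase gene and grow inside erythrocytes in Albumax-based RPMI medium with compound for one erythrocytic cycle. Activity is scored as loss of luminescent signal.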
SARS PLP yeast = blocks SARS-CoV papain-like protease in a yeast assay; AID 485353; S. cerevisiae expressing SARS-CoV PLpro, growth rescue; 330,000 compounds, 0.19% hits; Potency, µM (highest dose often 32.9 µM), most hits filed as activators; note: nearly all actives have a fitted effect of over 55% in size
Pf growth 96h = P. falciparum growth inhibition at 96 hours. P. falciparum luciferase reporter growth, 96 h. Potency, µM (titrated, usually from 28.7 µM), hits mostly inhibitors. 320,000 compounds, 6.9% hits; active = well fitted inhibition curve with a large enough effect; inconclusive = small, poorly fitted or top-dose-only effect, or another doubt; inactive = no such curve, though single readings can be large or run the other way
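Luminescence readout: decreased luciferase signal marks inhibited growth of reporter-expressing P. falciparum in infected red cells (2% hematocrit, 0.05% parasitemia final), exposed to compound two generations (96 h, 37 C, 5% CO2).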
Numbers stand for hits; i = inactive; ? = inconclusive; nt = not tested or not shown; [ ] = dose if it differs, or a comment. Unless noted, calls come from the whole dose curve.

SMILES	Shiga toxin inh	NS1 inh	Cycloheximide cs	Pf growth 48h	SARS PLP yeast	Pf growth 96h
CC(=O)Nc1ccc(Sc2ncccc2C(=O)Nc2ccc(F)cc2)cn1	i	i	i	13.1µM	i	6.57µM
COc1ccc(N2C(=O)C(CC(=O)Nc3ccccc3)N(CCc3ccc(OC)c(OC)c3)C2=O)cc1 (stereo not drawn)	i	nt	i	i	i	?
CCOCCCNC(=S)Nc1ccc2nc(N3CCCC3)cc(C)c2c1	i	i	i	11.7µM	i	i
COC(=O)c1cnn2c(C(F)(F)F)cc(-c3ccccc3)nc12	i	i	i	?	i	?
CCCn1nnc(NC(=O)c2ccc(Br)o2)n1	i	i	i	i	i	nt
COCCNC(=O)/C(C#N)=C/c1cccc(/C=C(\C#N)C(=O)NCCOC)c1	i	i	i	?	i	?
Cc1ccc(NC(=O)[C@H](CC(C)C)NC(=O)[C@@H]2Cc3ccccc3CN2)cc1	i	i	i	i	i	?
O=C(N/N=C/c1ccc2c(c1)OCO2)c1ccc2c(c1)OCCO2	64.0	i	54.9	i	i	i
C=CCn1c(C)nnc1SCC(=O)Nc1cc(S(=O)(=O)N2CCCC2)ccc1Cl	nt	nt	nt	i	i	i
Cn1c(C(=O)N2CCCC(C(=O)NCCc3ccccc3)C2)cc2sccc21 (stereo not drawn)	60.6	i	18.2	?	i	i
CC(=O)c1cccc(NC(=O)c2cc(-c3cccs3)on2)c1	i	i	14.3	i	i	i
Nc1nc(Nc2ccccc2F)nc(NCc2ccco2)c1[N+](=O)[O-]	49	i	39	i	i	?
Cc1cc(C)c2sc(NC(=O)c3ccc(N4C(=O)CCC4=O)cc3)nc2c1	i	i	i	i	i	i
COc1ccccc1NC(=O)C(C)NS(=O)(=O)c1ccc(F)cc1 (stereo not drawn)	i	i	i	i	i	nt
CN(C)CCCN(CCCN(C)C)C(=S)Nc1ccc(S(=O)(=O)N2CCOCC2)cc1	i	i	i	i	i	i
CCOC(=O)N1CCC(N2Cc3cccc(C(=O)Nc4cccc(F)c4)c3C2=O)CC1	i	nt	i	?	i	?
Nc1ccccc1C(=O)NCCN1CCNC1=O	i	i	i	i	i	i
Cc1ccc(N/N=C/c2ccc(N3CCOCC3)cc2)cc1C	136	i	59	i	i	10µM
O=C1/C(=C/c2ccncc2)Oc2cc(OS(=O)(=O)c3ccccc3)ccc21	i	i	i	i	i	?
Cc1ccccc1N1CCN(Cc2ccc(Br)o2)CC1	i	i	i	i	i	i
Cc1ccc(S(=O)(=O)N2CCCCC2C(=O)NCc2ccco2)cc1 (stereo not drawn)	i	i	i	?	i	5.2µM
CC(C)CC(=O)NC(=S)Nc1ccccn1	i	i	26.0	i	?	nt
O=C(COc1ccc(Br)cc1CO)Nc1ccc(F)cc1	i	i[9.22 µM]	9.1	i	i	i
C=CCOc1ccccc1CN1CCC(n2nccc2NC(=O)c2ccccc2)CC1	i	i	i	i	i	i
COc1ccc2nc(Nc3sc4c(c3C(N)=O)CCCC4)sc2c1	59	i	42	i	i	?
SMILES	Shiga toxin inh	NS1 inh	Cycloheximide cs	Pf growth 48h	SARS PLP yeast	Pf growth 96h
COC(=O)c1ccc(COC(=O)c2cc3ccccc3oc2=O)cc1	i	i	11.4	i	i	?
COc1ccc(N2C(=O)c3ccccc3NC2c2ccc(OC)c(Cn3nnc4ccccc43)c2)cc1 (stereo not drawn)	i	i	21	12µM	i	9.3µM
CC(=O)C1=C(C)NC(=S)NC1c1cccc([N+](=O)[O-])c1 (stereo not drawn)	i	nt	i	i	i	i
COc1ccc(-n2nc(C(=O)NCC(=O)NCCCN3CC(C)CC(C)C3)c3ccccc3c2=O)cc1Cl (stereo not drawn)	i	i	i	6.6µM	i	i
COc1ccc(CCn2c(N3CCN(C)CC3)nc3c2c(=O)[nH]c(=O)n3C)cc1	i	i	i	nt	i	i
CC(Oc1ccc(Br)cc1)C(=O)N1CCC(C(N)=O)CC1 (stereo not drawn)	i	nt	i	i[5.75 µM]	i	i
CC1CN(C2CCN(C(=O)c3ccccc3Cl)CC2)CC(C)O1 (stereo not drawn)	i	i	i	i	i	i
O=C(c1ccc2[nH]c(=O)c(=O)[nH]c2c1)N1CCN(c2ccccc2)CC1	i	i	i	i	i	i
C=CCOC(=O)/C(=C/c1cccnc1)NC(=O)c1ccccc1	i	i	i	i	i	i
CC(=O)CSc1nc2ccccc2o1	57.0	i	26.7	i	i	i
Cc1cccc(C(=O)NC2CC3CCCC(C2)N3C(=O)Nc2ccccc2)c1 (stereo not drawn)	i	i	i	i	i	i
Cn1c(SCC(=O)NC2CCCC2)nc2c(c1=O)SCC2	i	i	i	i	i	i
